# Experimental data: PubChem BioAssay AID1508625 (Wald Lab, School of Medicine, Case Western Reserve …, 2021)
# Experiment: enhancers of NK cell killing of ovarian tumor cells, primary screen, imaging, OVCAR3, primary NK cells, calcein-AM imaging (AID 1508625);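 also: compound given to NK cells 16 h before adding targets at 1.5 to 1 ratio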
# Conditions: OVCAR3 lysis by primary NK cells, at 5 µM; z-score: measured here: robust Z-score, single-point normalisation
SMILES,z-score,"corrected activity, negative = more killing [%]"
O=c1c2cn[nH]c2nc(SCc2ccccc2F)n1-c1ccc(Oc2ccccc2)cc1,-0.251,-0.689
O=C(CSc1nnc(-c2cccc(Br)c2)o1)c1ccc2c(c1)CCCC2,-1.33,-3.57
COc1ccc(NC(=O)c2sc3cc([N+](=O)[O-])ccc3c2Cl)c(OC)c1,-0.942,-2.66
CCN(C(=O)c1cc2c(=O)n3cccc(C)c3nc2s1)c1ccccc1,-1.77,-6.23
O=C(NN=Cc1ccccc1Cl)C(=O)Nc1cccc(C(F)(F)F)c1,-0.904,-2.13
Cc1ccc(NC(=O)CCNC(=O)Cn2cnc3ccccc3c2=O)c(Br)c1,-0.149,-0.469
Nc1nc(OCC(F)(F)F)cc(OCC(F)(F)F)n1,-1.46,-6.92
CC(C)(C)NC(=O)CSc1nc2ccc(Cl)cc2o1,-0.828,-2.67
CN(Cc1ccccc1)Cc1c(O)ccc2c(=O)c(Oc3ccccc3Br)c(C(F)(F)F)oc12,0.682,2.2
O=C(NC1CCCCC1)c1nn2c(C(F)(F)F)cc(-c3ccco3)nc2c1Br,-1.55,-4.13
CC1C2CCCN2CCN1Cc1cccc(Oc2ccccc2)c1 (stereo not given),-0.537,-1.23
O=C(NCc1cccc(Cl)c1)c1ccc2c(=O)n(Cc3cccc(Br)c3)c(=S)[nH]c2c1,-2.04,-6.41
O=C1C(=O)N(Cc2cccnc2)C(c2ccccc2)C1=C(O)c1ccc(F)cc1 (stereo not given),-0.837,-1.93
Nc1cc(OC(=O)c2cccs2)nn1S(=O)(=O)c1ccccc1,-1.37,-4.31
COC(=O)c1ccc(COC(=O)c2ccccc2Cl)cc1,-1.51,-2.71
